Bioassay records (PubChem BioAssay)
Sampled rows, rich in hits. Any-hit rate of the full collection: about 1.5%.
CFTR F508del cor – correctors of CFTR F508del function in bronchial epithelial cells; CFBE cells, YFP halide quenching; stimulated with forskolin plus potentiator P3; % fluorescence drop versus neutral controls; activity (quench increase), % at 7.58 µM; 350,000 tested, 0.36% active;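 active = mean added fluorescence quench of at least 8% versus neutral control, with both replicates also reaching 8%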;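 note: cells transiently co-express mutant CFTR-F508del with the halide-sensitive YFP; corrector assay measuring rescue of mutant channel to the surface after 24 h compound exposure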
PvdQ inh – P. aeruginosa PvdQ acylase inhibition; purified PvdQ acylase, fluorescence plate reader; inhibition, % at 10 µM; 340,000 tested, 0.063% active; AID 488965; in the data active = inhibition above about 30%, passing the limit was not always enough;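 note: 0% = vehicle neutral wells and 100% = reference inhibitor wells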
RAD52 inh – blocks human RAD52 DNA annealing | P43351 | recombinant RAD52 DNA annealing, FRET fluorescence | inhibition, % at 18.7 µM | 360,000 tested, 0.46% active | AID 651710;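 active = every replicate showing at least 50% inhibition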
Glyco luc inh – N-linked glycosylation inhibition | D54 ERlucT glycosylation luciferase reporter, 24 h; percent of 100 nM tunicamycin response | 360,000 tested, 0.23% active | reporter increase, % at 12.5 µM;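 active = mean luciferase reporter signal, scaled so untreated is 0 and the glycosylation-blocking control 100, at or above a set limit in every replicate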;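 note: luciferase carries N-glycosylation sites so blocking glycosylation raises the light; 0% = median of neutral control wells and 100% = median of 100 nM tunicamycin wells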
RAD54 inh – blocks human RAD54 Holliday junction branch migration | Q92698 | FAM/BHQ fluorescence | inhibition, % at 10.4 µM | 360,000 tested, 0.14% active | AID 602329;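 active = mean normalized replicate activity at least 40 and at least half of replicates scoring 40 or more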;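 note: 0% = median of neutral control wells and 100% = median of positive control wells; inhibitors cause a drop in the FAM fluorescence signal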
dFosB act – mouse delta FosB homodimer activation | purified delta FosB, TAMRA-CDK5 oligo fluorescence polarization; percent of positive-control signal above neutral wells | activation, % at 25 µM | AID 493131 | 340,000 tested, 0.99% active | P13346;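 active = mean activation above about 17%, with every replicate also reaching it, limit read from the data, passing the limit was not always enough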
Target sequence (P13346 whole entry, looked up): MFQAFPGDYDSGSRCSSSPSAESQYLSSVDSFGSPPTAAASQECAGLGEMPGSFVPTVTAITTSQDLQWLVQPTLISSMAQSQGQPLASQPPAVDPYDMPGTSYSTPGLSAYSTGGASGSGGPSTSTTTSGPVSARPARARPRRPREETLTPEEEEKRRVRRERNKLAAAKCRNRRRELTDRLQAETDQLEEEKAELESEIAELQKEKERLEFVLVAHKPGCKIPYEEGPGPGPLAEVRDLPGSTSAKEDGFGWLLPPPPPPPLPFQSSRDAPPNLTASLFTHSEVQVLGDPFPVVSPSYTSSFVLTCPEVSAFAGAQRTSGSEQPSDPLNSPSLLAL
* = called active by the depositor; i = inactive; ? = inconclusive; nt = no result shown; ! = a repeat was not active.

SMILES	CFTR F508del cor	PvdQ inh	RAD52 inh	Glyco luc inh	RAD54 inh	dFosB act
O=C(c1cccnc1)N1CC[C@@H]2[C@H](CO)Nc3ccc(C4=CCCCC4)cc3[C@@H]21	8.1*	nt	8	nt	nt	nt
CCCCNC(=O)CC1S/C(=N/N=C/c2ccc(OC)cc2)NC1=O (stereo unspecified)	2	-19	-9	2	nt	1
COc1ccc(C(=O)NCc2nnc(SCC(=O)NO)n2Cc2ccccc2)cc1	-4	-27	-2	41*	nt	-2
CN(C)c1ccc(CCc2ccc(N)cc2)cc1	0	-6	-14	-1	-3	-1
CCN(CC)c1ccc2c(-c3ccc(S(=O)(=O)O)cc3S(=O)(=O)[O-])c3ccc(=[N+](CC)CC)cc-3oc2c1	nt	19	i	-11	-366	63*
COc1cccc(-c2nc(C(N)=O)c3[nH]c(=O)n(-c4cccc(Cl)c4)c3n2)c1OC	2	-16	-9	3	5	-23
CCOC(=O)c1nc(C)sc1-c1ccnn1S(=O)(=O)c1ccccc1C(F)(F)F	9.8*	-8	-10	-3	-2	-21
Cc1ccc2[nH]c(C(=O)N/N=C/c3ccccc3O)c(C)c2c1	8.4*	-6	-7	-10	2	-9
CCC(=O)N1C[C@@H]2[C@H](c3ccccc31)[C@@H](CO)N2Cc1ccccc1F	-2	nt	-9	nt	8	nt
COc1cccc(CN2C[C@@H]3N[C@H](C2)C3c2ccc(-c3ccccc3OC)cc2)c1 (stereo partly specified)	1	nt	51*	nt	nt	nt
CCN1C(=O)c2cccc3c(S(=O)(=O)Nc4ccccc4)ccc1c23	nt	-2	nt	51*	-9	-4
O=C(C[C@H]1CC[C@@H](NS(=O)(=O)c2ccc(F)cc2)[C@H](CO)O1)N1CCC(Cc2ccccc2)CC1	2	nt	-9	nt	-1	nt
O=C(N/N=C/c1cccs1)c1cc(C2CC2)nc2ccccc12	12*	-10	-11	9	nt	-4
N#CC1=C(N)Oc2c(ccc3cccnc23)C1c1ccccc1 (stereo unspecified)	17*	5	-32	2	-12	-10
CC(C)n1c(O)c(N=NC(=O)c2ccccc2NS(=O)(=O)c2cccs2)c2ccccc21	nt	-7	nt	-3	nt	30*
Cc1ccc(NC(=O)/C(C#N)=C/c2cn(CC(=O)NCc3ccco3)c3ccccc23)cc1C	-7	-14	-95	-1	-3	60*
O=C(O)CCNc1ccc(NCCC(=O)O)c2c1C(=O)c1ccccc1C2=O	1	9	-111	-4	nt	-26
CN1C(=O)c2cc(NC(=O)Cc3cccs3)ccc2OC[C@@H]2O[C@@H](CC(=O)O)CC[C@H]21	3	nt	-4	nt	8	nt
CC(=O)Nc1cccc(-c2ccnc3c2CC(C)(C(=O)Nc2ccc4c(c2)OCO4)O3)c1 (stereo unspecified)	10*	nt	-7	20	10	nt
Cc1noc(C)c1S(=O)(=O)N(C)C[C@H]1Oc2ccc(NC(=O)C3CCCCC3)cc2CC(=O)N([C@H](C)CO)C[C@@H]1C	1	nt	-13	nt	-1	nt
Cc1ccc(Nc2nc(NCc3ccco3)c3ccccc3n2)cc1	-12	-10	11	-16	-12	58*
C[C@H](CO)N1C[C@H](C)[C@H](CN(C)S(=O)(=O)c2cccc(F)c2)Oc2ncccc2C1=O	-1	nt	-8	nt	2	nt
Nc1ccc(N(c2ccccc2)c2ccc(N)cc2)cc1	nt	-1	nt	-1	-4	23*
CN1C[C@@H]2[C@H](c3ccccc31)[C@H](CO)N2C(=O)C1CCCC1	3	nt	nt	nt	-8	nt
O=C(Nc1ccc(C(F)(F)F)cc1)N1[C@@H]2CNC[C@H]1C2c1ccc(-c2ccc(F)cc2)cc1 (stereo partly specified)	-2	nt	61*	nt	nt	nt
SMILES	CFTR F508del cor	PvdQ inh	RAD52 inh	Glyco luc inh	RAD54 inh	dFosB act
CNC[C@H]1OCCCC[C@H](C)Oc2ccc(NC(=O)c3ccncc3)cc2C(=O)N([C@H](C)CO)C[C@@H]1C	1	nt	-103	nt	-6	nt
COc1ccccc1-c1sc2ccccc2c1-c1ccc(OCCN2CCCCC2)cc1	nt	-8	nt	-6	6	?
Cc1ccccc1-c1ccc([C@H]2[C@@H](CO)N3CCCCN(S(=O)(=O)Cc4ccccc4)C[C@H]23)cc1	-2	nt	69*	nt	-11	nt
CC(=O)Nc1ccc(NC(=O)c2ccco2)cc1	nt	1	nt	1	8	-7
CO[C@H]1CN(C)C(=O)c2cc(NS(=O)(=O)c3cn(C)cn3)ccc2OC[C@@H](C)N(Cc2cccc(F)c2)C[C@@H]1C	-3	nt	-8	nt	-2	nt
Cc1ccc(S(=O)(=O)Nc2ccc3c(c2)CC(=O)N([C@H](C)CO)C[C@H](C)[C@@H](CN(C)Cc2ccc(-c4ccccc4)cc2)O3)cc1	1	nt	67*	nt	3	nt
C[C@@H]1CN([C@H](C)CO)C(=O)c2cc(C#Cc3ccccn3)cnc2O[C@H]1CN(C)Cc1ccncc1	-1	nt	-119	nt	-5	nt
CC=Cc1ccc2n(c1=O)C[C@H]1[C@H](CO)[C@@H](C(=O)NCC3CC3)[C@@H]2N1CCC (mixture of isomers)	-2	nt	-6	nt	-4	nt
COC(=O)C(=Cc1ccc(-c2ccsc2C(=O)OC)o1)C(=O)OC	-2	-8	-10	35*	nt	3
C[C@H](CO)N1C[C@H](C)[C@H](CN(C)C(=O)Nc2ccc(F)cc2)Oc2ccc(NC(=O)Cn3cnnn3)cc2CC1=O	1	nt	nt	nt	nt	nt
O=S(=O)(c1ccc(Cl)cc1)N(Cc1ccccn1)Cc1ccccn1	-1	0	-18	0	3	3
CN1C2=CC=CC=CC2=[N+](C)C12C([N+](=O)[O-])=CC(=[N+]([O-])[O-])C=C2[N+](=O)[O-] (stereo unspecified)	0	-11	-7	29*	-6	-7
O=S1(=O)CCN(C(CO)c2ccccc2)CC1 (stereo unspecified)	10*	-4	4	-1	nt	-5
COc1ccc2c3c([nH]c2c1)[C@@H](CO)N(C(=O)CN(C)C)CC31CN(CC2CC2)C1	2	nt	56*	nt	nt	nt
O=C(Nc1ccc(C(F)(F)F)cc1)N1C[C@@H]2N[C@H](C1)C2c1ccc(-c2ccccc2)cc1 (stereo partly specified)	-10	nt	79*!	nt	nt	nt
C[C@H]1CN([C@@H](C)CO)C(=O)c2cccc(NC(=O)CCCCCC(=O)Nc3ccccc3N)c2O[C@@H]1CN(C)C	-2	nt	-5	nt	nt	nt
CC(=O)N1C[C@@H]2[C@H](c3ccccc31)[C@H](CO)N2C(=O)c1ccc(F)cc1	-1	nt	-1	nt	11	nt
